# From PubChem BioAssay
# HGIII-sPLA2 inh – human group III sPLA2 inhibitors, primary screen, biochemical, QFRET, BODIPY PC-A2 liposome substrate | actives 0.56% (n = 370,000) | inhibition, % at 12.2 µM | QFRET BODIPY PC-A2 liposome hydrolysis, fluorescence | Group 3 secretory phospholipase A2 (Homo sapiens), Q9NZ20 | AID 743126, 2013;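 active = inhibition above mean plus 3 SD of compounds lying within the high and low control bounds, cut at about 19% in these data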
# KLK7 zymogen act – proKLK7 zymogen activators, primary screen, biochemical, fluorescence intensity; Kallikrein-7 (Homo sapiens), P49862; purified proKLK7, EDANS-DABCYL substrate fluorescence; 100% is mature enzyme control, 0% vehicle; AID 652039, 2013; actives 0.9% (n = 370,000); activation, % at 7 µM;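 active = activation above the mean of all tested compounds plus 3 SD, computed per campaign excluding outliers beyond control limits, cut at about 13% in these data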
# ADAM17 inh – ADAM17 inhibitors, primary screen, biochemical, QFRET; Disintegrin and metalloproteinase domain-containing protein 17 (Homo sapiens), P78536; inhibition, % at 6.95 µM; recombinant ADAM17, EDANS/DABCYL FRET peptide cleavage; actives 0.83% (n = 370,000);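 active = inhibition above the mean of compounds lying between control limits plus 3 SD, set per campaign, cut at about 8.5% in these data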
# NRP1-CendR mod – modulators of CendR peptide binding to NRP-1, primary screen, biochemical, fluorescence polarization, uHTS. Neuropilin-1 (Homo sapiens), O14786. FAM-RPARPAR peptide binding to NRP-1. inhibition, % at 25 µM. actives 0.85% (n = 360,000);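 active = inhibition or corrected inhibition above about 18%, plus a signal ratio from 0.5 to 1.5, limit read from the data, passing the limit was not always enough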
# ADAM10 inh – human ADAM10 inhibitors, primary screen, biochemical, QFRET, HTS. Disintegrin and metalloproteinase domain-containing protein 10 (Homo sapiens), O14672. recombinant ADAM10, EDANS/DABCYL FRET peptide cleavage, 3 h. inhibition, % at 7 µM. actives 0.62% (n = 370,000). AID 720582, 2013;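 active = inhibition above a per-campaign cutoff equal to the mean of compounds falling between control-based bounds plus 3 SD, cut at about 20% in these data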
# Target sequence (O14672 214-748 limits assumed): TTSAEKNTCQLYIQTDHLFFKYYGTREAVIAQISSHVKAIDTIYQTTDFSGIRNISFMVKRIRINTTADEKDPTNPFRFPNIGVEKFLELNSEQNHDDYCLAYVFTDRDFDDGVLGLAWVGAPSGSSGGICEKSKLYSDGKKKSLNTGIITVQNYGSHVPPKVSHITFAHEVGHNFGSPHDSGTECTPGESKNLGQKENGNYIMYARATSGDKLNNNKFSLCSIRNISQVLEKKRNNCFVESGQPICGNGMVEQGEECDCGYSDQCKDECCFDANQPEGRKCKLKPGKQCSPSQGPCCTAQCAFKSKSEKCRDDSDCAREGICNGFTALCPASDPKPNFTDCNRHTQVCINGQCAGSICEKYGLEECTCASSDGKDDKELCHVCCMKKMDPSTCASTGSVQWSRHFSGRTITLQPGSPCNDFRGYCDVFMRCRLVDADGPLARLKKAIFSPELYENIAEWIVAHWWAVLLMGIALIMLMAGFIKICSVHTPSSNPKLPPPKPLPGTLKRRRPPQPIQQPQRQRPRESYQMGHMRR
# ADAM10 counter – ADAM10 inhibitors, counter-screen for ADAM17 exosite inhibitor project, biochemical, FRET, human ADAM10. shares compounds with ADAM17 inh. recombinant ADAM10, EDANS/DABCYL FRET peptide cleavage, 3 h. inhibition, % at 6.95 µM. actives 47% (n = 2,900). AID 743256, 2014;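 active = mean inhibition over the triplicate runs exceeds the activity threshold set in the earlier primary screen, cut at about 20% in these data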
# ADAM17 confirm – ADAM17 inhibitors, hit retest, confirmation, biochemical, QFRET peptide cleavage | shares compounds with ADAM17 inh | recombinant ADAM17, EDANS/DABCYL QFRET peptide cleavage | inhibition, % at 6.95 µM | actives 65% (n = 2,900) | AID 743257, 2014;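 active = mean inhibition across replicates above the hit cutoff set in the primary screen, cut at about 8.5% in these data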
# Numbers stand for hits; . = inactive; / = no result shown. Only some compounds are listed: those with a hit (about 3.4% of all), similar ones and a draw of the others.
SMILES,HGIII-sPLA2 inh,KLK7 zymogen act,ADAM17 inh,NRP1-CendR mod,ADAM10 inh,ADAM10 counter,ADAM17 confirm
COc1ccc(Cc2nnc(SCC(=O)Nc3ccc(C)cc3)n(N)c2=O)cc1,.,.,9.8,.,.,.,.
O=C(NC1=NCCS1)c1cc(-c2cccc(Br)c2)nc2ccccc12,.,.,9.1,.,.,.,9.3
CCCC[C@H]1C2CC(OC(=O)Nc3ccccc3OC)C(C2)[C@H]2CCCCN21 (some centres undefined),.,.,.,/,.,/,/
NNc1nnc2c3cc(F)ccc3n(CCc3ccccc3)c2n1,.,.,12,.,.,.,.
Cc1cnc(C(=O)OCC(=O)Nc2cc(Cl)ccc2C#N)cn1,.,.,.,.,.,/,/
CCc1nc2c(OCCC3CCCCC3)cccn2c1N(C)C(=O)c1cccs1,.,.,9.4,.,.,21,12
Cc1cccc(-n2c(Cc3ccccc3)nnc2SCC(=O)N2CCOCC2)c1,.,.,12,.,.,.,.
CCN(CC)C(=O)[C@H]1C[C@H](CC(=O)NCCc2ccccn2)C(=O)N2CCc3c([nH]c4ccc(Cl)cc34)[C@]12C,.,.,.,.,.,/,/
Cc1cc(C(=O)Cn2nnc(-c3ccc(Cl)cc3)n2)c(C)n1CC1CCCO1 (centres undefined),.,.,9.0,.,.,.,9.6
Cc1nc(CNS(=O)(=O)c2cccs2)cs1,.,.,.,.,.,/,/
CCCNc1ncnc2onc(C)c12,.,.,9.8,.,.,.,.
CS(=O)c1ccccc1-c1nc(-c2ccc([N+](=O)[O-])cc2)no1 (centres undefined),.,.,10.8,.,.,22.3,.
COC(=O)C12C=C3CC(c4ccc(C)s4)=C3C(=O)N1Cc1[nH]c3ccccc3c1C2 (centres undefined),.,.,.,/,.,/,/
O=C(NCc1cccs1)c1cc(-c2ccccc2)nn1CC1CC(c2cccc([N+](=O)[O-])c2)=NO1 (centres undefined),.,.,11,30,.,27,13
Clc1ccc(-n2c(SCc3cccc4ccccc34)nnc2-c2ccccn2)cc1,.,.,11.2,/,.,26.6,14.1
CCN(CC)c1ccc(NC(=O)c2cc3c(C)nn(-c4ccccc4)c3s2)cc1,.,.,13,/,.,.,10
COc1ccc(S[C@]2(C(=O)N3CCN(c4ncccn4)CC3)CC(=O)N(C(=O)C3CC3)[C@@H]2c2ccc(OC)cc2)cc1,.,.,.,/,.,/,/
COCc1[nH]nc2c1C(c1ccc(F)cc1)N(c1ccc(OC)cc1)C2=O (centres undefined),.,.,.,/,.,/,/
CCOC(=O)C1=C(C(=O)OCC)C2N(Cc3ccc(C#N)cc3)c3ccccc3[C@@]23C[C@@H](C(=O)OC)N(S(=O)(=O)c2ccc(C)cc2)C3=N1 (some centres undefined),.,.,.,/,.,/,/
CC(C)N(C(=O)[C@H]1C[C@H](CC(=O)NCCC2=CCCCC2)C(=O)N2CCc3c([nH]c4cc(-c5ccco5)ccc34)[C@]12C)C(C)C,.,.,.,.,.,/,/
CC(C)c1ccc(NS(=O)(=O)c2ccc(-n3cccn3)cc2)cc1,.,.,9.1,.,.,20.9,12.1
COc1ccc(C2C(C(=O)N3CCN(c4ccccc4Cl)CC3)CC(=O)N2c2ccc(OC)cc2)cc1 (centres undefined),.,.,.,/,.,/,/
O=S(=O)(c1ccccc1)N1CCN=C1SCc1cccc(Cl)c1,.,.,9.3,.,.,.,9.7
COc1ccccc1N(CC(=O)NCc1ccco1)S(=O)(=O)c1ccc(C)cc1,.,.,.,.,.,/,/
Nc1ccc(N=Nc2ccc(N)cc2)cc1,.,.,.,.,.,/,/
